Screens (PubChem BioAssay)
This is a sample that favours compounds with a hit; in the whole collection about 1.2% have one here.
HTT ATP protect = protects HTT-Q103 PC12 cells, measured by ATP | hit rate 0.14% among 230,000 | AID 1471 | PC12 HTT-Q103 induced, cytoprotection, ATP luminescence, 40 h | Potency, µM (top dose mostly 56.4 µM), for the others: cytoprotection (ATP increase), hits mostly activators; note: potency is the fitted concentration of half-maximal effect; % of control where 0% means no effect; nearly all actives have a fitted effect of over 45% in size
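Quantitative HTS on tebufenozide-induced (100 nM) PC12 cells expressing HTTQ103 exon 1–GFP; compounds tested as a concentration series; survival measured via cellular ATP.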
HTT aggregate = reduces HttQ103-GFP aggregates in PC12 cells | PC12 HttQ103-GFP aggregates, Acumen cytometry, 40 h | Potency, µM (doses to about 46.1 µM), inactives show top-dose activity change, negative = inhibition, actives largely listed as inhibitors | hit rate 1.1% among 220,000 | AID 1688; note: potency is the fitted concentration of half-maximal effect; % is set by controls: 0 for no effect and ±100 for the full control effect; nearly all actives have a fitted effect of over 60% in size
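Quantitative HTS on tebufenozide-induced (100 nM) PC12 cells stably expressing polyQ103 Huntingtin exon 1–GFP. Reduction of bright GFP aggregates, detected by laser scanning cytometry after lysis, identified actives across the titration.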
GLA spleen mod = alpha-galactosidase A (human) modulation; P06280; hit rate 0.008% among 240,000; Potency, µM (doses to about 80 µM), without a hit: top-dose activity change, negative = inhibition, actives largely listed as inhibitors; AID 2107; human spleen homogenate, 4MU-alpha-Gal fluorescence, 40 min;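 note: potency is the fitted concentration of half-maximal effect; 0% = enzyme with vehicle and -100% = no enzyme basal signal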
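Human spleen homogenate (1 ug) as enzyme source, 4-methylumbelliferyl-alpha-D-galactopyranoside 1 mM final, citrate/phosphate pH 5.0 with 0.01% Tween-20. Compounds 40 min at 37C, NaOH/glycine stop; fluorescence Ex 365/Em 440, Hill-fit AC50.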
GLA inh pH 4.5 = alpha-galactosidase A (human) inhibition, pH 4.5 | P06280 | purified enzyme, 4-MU-alpha-Gal fluorescence, pH 4.5 | activity change, negative = inhibition, % at 105 µM | 230,000 tested, under 10 active;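 note: 0% = full activity with enzyme and -100% = basal without enzyme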
Target sequence (P06280 whole entry, looked up): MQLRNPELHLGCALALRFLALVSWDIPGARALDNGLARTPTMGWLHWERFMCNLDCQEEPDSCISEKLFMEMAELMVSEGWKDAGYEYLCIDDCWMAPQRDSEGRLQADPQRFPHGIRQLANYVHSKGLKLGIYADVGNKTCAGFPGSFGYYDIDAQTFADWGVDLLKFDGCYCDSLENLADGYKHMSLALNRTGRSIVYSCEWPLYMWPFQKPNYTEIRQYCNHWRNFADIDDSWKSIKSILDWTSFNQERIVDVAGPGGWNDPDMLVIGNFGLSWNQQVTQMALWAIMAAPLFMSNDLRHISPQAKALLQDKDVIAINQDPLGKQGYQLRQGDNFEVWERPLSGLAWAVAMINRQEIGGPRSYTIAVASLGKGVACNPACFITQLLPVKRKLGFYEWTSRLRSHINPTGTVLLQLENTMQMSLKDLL
Active calls of the source: *; ? = inconclusive; . = no result given; ! = a repeat was not active; [ ] = another dose, or the depositor's remark. Calls come from the whole dose curve; as a rule, active = well fitted curve in the direction sought with a large enough effect; inconclusive = small, poorly fitted or top-dose-only effect, or another doubt; inactive = no such curve, though single readings can be large; an effect the other way counts as inactive or inconclusive.

SMILES | HTT ATP protect | HTT aggregate | GLA spleen mod | GLA inh pH 4.5
CN(C)c1ccc(-n2cccc2/C=C/[N+](=O)[O-])cc1 | -87% | 25µM* | -1% | 4
CCc1nc(Cl)c(C#N)c2c1CCCC2 | 2%[10 µM] | 11µM* | ? | -2
C=CCOC(=O)NC(c1ccc(F)c(F)c1)C(C(=O)CCl)C(=O)OC (configuration not stated) | -22% | . | 6% | 2
COc1ccc(-c2nc3c(c4c2C[C@H](c2ccccc2)OC4)CN(C(=O)Cc2cccs2)CC3)c(C)c1 | -8%[10 µM] | . | -14%[17.5 µM] | -1
Cc1ccccc1-c1cc(Nc2ccc(F)cc2)ncn1 | -23% | . | 6% | 0
C/C(=N/Nc1cc(-c2ccccc2)nc(-c2ccccc2)n1)c1ccc(O)cc1 | 12%[10 µM] | 35µM* | 3% | -13
Cc1cc(/C=C2/SC(=S)N(c3ccc([N+](=O)[O-])cc3)C2=O)c(C)n1-c1cccnc1 | . | 4µM* | -5% | -11
CCCn1c(/C=N/Nc2nc3ccccc3[nH]2)nc2ccccc21 | -9%[10 µM] | 16µM* | 2% | -14
CC1=CC(=C2C(=O)c3ccccc3C2=O)C=C(C)O1 | 2% | 4% | -9% | -2
CC/C=C\C[C@H](O)/C=C/C=C\C/C=C\C/C=C\CCCC(=O)O | 29% | . | -10% | 1
COC(=O)C1=C(C)NC(C)=C(C(=O)OC(C)(C)CN(C)CCC(c2ccccc2)c2ccccc2)C1c1cccc([N+](=O)[O-])c1 (configuration not stated) | -38% | -31% | . | .
Cc1cc(C)c(S(=O)(=O)OC[C@H]2C=CC[C@@H](CCC[C@H]3O[C@H](C(=O)OC(C)C)CC[C@@H]3C)O2)c(C)c1 | -3% | . | 14% | 0
Cc1cc(C(=O)COc2cccc(-n3cnnn3)c2)c(C)n1-c1ccccc1 | -98% | 11µM* | 1% | -3
O=c1cc(-c2cccs2)oc2ccc(Cl)cc12 | -13% | 6% | 6% | -6
CCOP(=O)(OCC)c1nc(-c2ccccc2)oc1NCc1ccccc1 | -8%[10 µM] | -28% | 3% | 2
O=C(O)c1ccccc1Nc1ccc(CCc2ccc(Cl)c(Cl)c2)cc1 | . | . | -8% | .
C=CC1=C2C=C(C3CC3)N(Cc3ccccc3)C=C2C(=O)C(C)(OC(=O)c2ccco2)C1=O (configuration not stated) | -3%[10 µM] | . | -4%[17.5 µM] | 9
O=c1c2c(nc3c(-c4cccc5ccccc45)c[nH]n13)CCC2 | -12% | ? | 11% | 0
C=CCC(O)[C@H](Cc1cnc2ccccc2c1)[C@H](/C=C/CCCC)c1ccccc1 (some centres not stated) | . | . | 2% | .
c1ccc(C2=Nn3c(nnc3-c3ccncc3)SC2)cc1 | 25µM* | 10µM* | 2% | -1
Cc1ccc(-c2nc(C(Cl)Cl)c3ccccc3n2)cc1 | -80%[10 µM] | 0.89µM* | -21% | 1
COc1ccc(-n2cnc3cc(NCc4ccccn4)ccc32)cc1 | -31% | 4% | -3% | 0
CCOC(=O)c1c(-c2ccccc2)csc1NC(=S)NC | 20%[10 µM] | -24% | 9% | 3
COc1ccc2ncn(-c3ccccc3)c2c1 | 23%[10 µM] | 10µM* | 4% | -2
CCC(C)NC(=O)CSc1nc(-c2cccs2)cc(C(F)(F)F)n1 (configuration not stated) | -13%[10 µM] | 13µM* | -24% | -10
SMILES | HTT ATP protect | HTT aggregate | GLA spleen mod | GLA inh pH 4.5
COc1ccc(-c2cnc(N)nc2-c2ccc(OC)cc2O)cc1 | ? | 11µM* | -1% | -9
COc1ccc(Oc2cnc3ccccc3n2)cc1 | -30% | 11µM* | -15% | 2
CCOC(=O)COc1ccc2c(C)c(CCN(CC)CC)c(=O)oc2c1Cl | 13% | 18% | -7% | .
CC(=O)Nc1ccc(S(=O)(=O)N(C)c2ccccc2)cc1 | -7% | 3% | -8% | -13
COc1c(N2CCNC(C)C2)c(F)cc2c(=O)c(C(=O)O)cn(C3CC3)c12 (configuration not stated) | 3.2µM*! | 27% | -6% | 8
Cc1ccc(CNS(=O)(=O)c2ccc3c(c2)OCCO3)cc1 | . | -1% | 3% | 1
